RE007 growth inh = less growth of the S. pombe RE007 Vpr strain; S. pombe RE007 Vpr strain, BacTiter-Glo ATP luminescence, 24 h; Potency, µM (titrated, usually from 92.2 µM), inactives show top-dose activity change, negative = less growth, actives largely listed as inhibitors; 360,000 tested, 0.21% active; active = well fitted falling curve with a large enough effect; inconclusive = small, poorly fitted or top-dose-only effect; inactive = no such curve, though single readings can be large or run the other way; note: potency is the fitted concentration of half-maximal effect; % is set by controls: 0 for no effect and ±100 for the full control effect; nearly all actives have a fitted effect of over 50% in size
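Fission yeast RE007 carrying one integrated HIV-1 vpr copy, seeded at OD 0.01 in PMG+AL medium with 23 nL pinned compound. Grown 24 h at 30 degrees; viability read by BacTiter-Glo luminescence after 5 min.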
Giardia FBPA inh = blocks Giardia fructose-bisphosphate aldolase activity | AID 2451 | purified Giardia FBPA | Potency, µM (highest dose often 59.6 µM), inactives show at the top dose activity, negative = inhibition, most hits filed as inhibitors | 290,000 tested, 0.71% active; note: potency is the fitted concentration of half-maximal effect; % is set by controls: 0 for no effect and ±100 for the full control effect; nearly all actives have a fitted effect of over 55% in size
Target sequence (A8B2U2 whole entry, looked up): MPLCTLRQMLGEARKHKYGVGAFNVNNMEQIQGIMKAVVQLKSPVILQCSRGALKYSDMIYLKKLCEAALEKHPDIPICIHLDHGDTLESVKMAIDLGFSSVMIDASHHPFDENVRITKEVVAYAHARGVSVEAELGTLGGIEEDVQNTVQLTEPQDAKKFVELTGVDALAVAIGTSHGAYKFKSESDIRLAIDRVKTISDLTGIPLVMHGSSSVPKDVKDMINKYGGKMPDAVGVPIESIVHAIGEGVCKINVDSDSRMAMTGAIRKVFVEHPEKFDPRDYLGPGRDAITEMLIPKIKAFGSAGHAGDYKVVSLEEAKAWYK
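Giardia FBPA (40 nM reagent) was preincubated 10 min at RT with compound (up to 57.5 uM final), then substrate plus GAPDH/TPI/NAD/arsenate coupling system with diaphorase/resazurin was added; resorufin fluorescence (525/598 nm) was read after 20 min.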
Shiga inhibitor = Shiga toxin inhibition | AID 2315 | inhibition, % at 38.7 µM | 290,000 tested, 9.2% active | Vero cells, Shiga toxin protein synthesis inhibition reporter; in the data active = inhibition mostly above about 28%, no sharp cut-off; inactive = mostly below about 43%; note: 0% is about no effect
CHX counter = counter-screen hit for Shiga toxin inhibitors, cycloheximide; cell reporter, cycloheximide protein synthesis inhibition counterscreen; max response, %; 300,000 tested, 12% active; AID 2314; in the data active = max response mostly above about 13%, no sharp cut-off; inactive = mostly below about 14%; note: read at 38.3 µM for the half of the compounds with a filed dose; 0% is about no effect
LmPK inh = blocks Leishmania mexicana pyruvate kinase activity. Q27686. purified LmPK, Kinase-Glo ATP luminescence, 1 h. Potency, µM (highest dose often 57.5 µM), inactives show top-dose activity change, negative = inhibition, hits mostly inhibitors. 290,000 tested, 0.37% active; note: potency is the fitted concentration of half-maximal effect; % is set by controls: 0 for no effect and ±100 for the full control effect
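Pyruvate kinase activity monitored as ATP production (luciferase luminescence). Conditions: 0.1 nM enzyme, 0.5 mM PEP, 0.1 mM ADP, 1 h, RT; normalized against uninhibited and no-enzyme wells.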
TbPYK inhibitor = inhibitors of Trypanosoma brucei pyruvate kinase; Q57TT1; TbPYK enzyme, Kinase-Glo Plus ATP luminescence, 45 min; Potency, µM (top dose mostly 76.8 µM), without a hit: at the top dose activity, negative = inhibition, hits mostly inhibitors; 410,000 tested, 0.12% active; note: potency is the fitted concentration of half-maximal effect; % is set by controls: 0 for no effect and ±100 for the full control effect; nearly all actives have a fitted effect of over 50% in size
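Quantitative HTS: titrated library compounds versus trypanosomal pyruvate kinase in TEA buffer (pH 7.2) containing KCl, MgCl2, BSA and Tween-20. Reactions were initiated with ADP, 130 uM final. Kinase-Glo Plus luminescence was read after 45 min at RT.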
* hit, by the source's call; ? = inconclusive; nt = not tested or not shown. This excerpt belongs to a sample that is enriched for hits. Unless noted, calls come from the whole dose curve; as a rule, active = well fitted curve in the direction sought with a large enough effect; inconclusive = small, poorly fitted or top-dose-only effect, or another doubt; inactive = no such curve, though single readings can be large; an effect the other way counts as inactive or inconclusive.

SMILES	RE007 growth inh	Giardia FBPA inh	Shiga inhibitor	CHX counter	LmPK inh	TbPYK inhibitor
COc1ccc(NC(=O)Nc2ccccc2SC)cc1OC	-21.7%	-9.0%	47.9*	19.7*	-4.1%	9.9%
Cc1cccc(NC(=O)CCc2ccc(C)o2)c1	-3.5%	2.0%	46.3	18.3*	-2.9%	-30.6%
COc1ccc(NC(=O)c2cc(-c3ccccc3OC)on2)cc1	-7.8%	2.5%	88.5*	19.4*	-0.9%	-14.0%
Cc1ccc(CNc2ccc3c(c2)ncn3C(C)C)cc1	-12.5%	0.0%	61.2*	36.4*	-4.6%	-16.4%
O=C(CSCC(=O)c1ccc([N+](=O)[O-])cc1)c1ccc([N+](=O)[O-])cc1	-20.6%	nt	nt	nt	nt	1.1%
O=[N+]([O-])c1ccc(Oc2cccc3cccnc23)c([N+](=O)[O-])c1	nt	19.9µM*	-7.5	-1.9	1.5%	-11.9%
CCOC(=O)c1ccc(NC(=O)CCn2nnc3ccccc32)cc1	2.1%	0.9%	41.6	12.3*	1.4%	-13.1%
CSc1nc2c(cc1C#N)CCC2	-13.1%	-3.7%	-10.4	2.4	4.1%	-15.0%
CSc1nsc(SCC(=O)Nc2ccc(OC(C)=O)cc2)n1	2.9%	-6.1%	58.1	26.9*	7.0%	24.5%
O=C(Nc1nnc(Cc2ccccc2)s1)C1CCC1	2.4%	2.3%	20.5	0.3	0.3%	0.0%
c1csc(-c2nnc(NC3CCCCC3)c3ccccc23)c1	-11.5%	-5.0%	-4.5	-4.9	4.2%	-1.8%
C/C(=N\Nc1nccnc1Cl)c1ccc(F)cc1	-10.2%	?	84.9*	33.1*	?	-2.2%
O=C1CCCC(O)=C1N=Nc1ccc2c(c1)OCO2	-2.3%	-5.7%	47.5*	76.3*	?	-7.3%
O=C(Oc1ccc(NC2=C(Cl)C(=O)c3ccccc3C2=O)cc1)c1ccc([N+](=O)[O-])cc1	-5.8%	-26.7%	-3.3	18.1*	-5.2%	-7.6%
CN1CCN(C=NC2=NN(c3cccc(C(F)(F)F)c3)CC2)CC1	-5.8%	5.2%	19.9	20.7*	1.8%	-8.1%
CCOC(=O)Oc1ccc2c(=O)c(Oc3cccc(C)c3)coc2c1	?	0.8%	23.7	21.0*	6.1%	-3.7%
C/C(=C\C(=O)Nc1cc(C)on1)c1ccccc1	10.7%	-0.9%	56.6*	36.5*	1.8%	3.0%
O=C(/C=C/Nc1ccccc1)c1ccc(Oc2ncccn2)cc1	-5.8%	0.7%	108.6*	23.6*	-21.4%	2.0%
Cc1ccc2sc(NC(=O)C3CC3)nc2c1C	-7.4%	-0.3%	63.3*	36.2*	3.4%	1.4%
Cc1cccc(NC(=O)CSc2nc3ccccc3o2)c1	-26.0%	-5.0%	119.3*	38.1*	0.1%	-1.9%
C/C(=N\Nc1nc(C)cc(-c2ccccc2)n1)c1ccccc1	-8.4%	7.5%	16.2	16.7*	-1.8%	-11.3%
CC(=O)N(c1ccccc1C)C1CCCC1	-14.0%	-1.0%	13.7	-3.7	-7.6%	-1.0%
Cc1nc2cnc(Oc3cccc(Cl)c3)nc2n(CCc2ccccc2)c1=O	nt	-0.8%	nt	nt	nt	2.8%
O=C(Nc1nccs1)c1ccc(Cl)c([N+](=O)[O-])c1	1.1%	9.1%	42.9	42.8*	1.5%	0.2%
COc1ccc(CNC(=O)c2cc(-c3cccs3)on2)cc1	-10.0%	3.4%	34.4	18.7*	1.0%	-4.6%
SMILES	RE007 growth inh	Giardia FBPA inh	Shiga inhibitor	CHX counter	LmPK inh	TbPYK inhibitor
O=S(=O)(c1ccccc1)N1CCC[C@@]2(CCN(C(c3ccccc3)c3ccccc3)C2)C1	nt	-3.8%	nt	nt	nt	-3.9%
O=C(Cn1nc(Cc2cccnc2)c2ccccc2c1=O)Nc1cccc(C(F)(F)F)c1	nt	nt	nt	nt	nt	-4.4%
Cc1ccnc(N/N=C/c2ccccc2)n1	-7.2%	-21.9%	57.5*	28.3*	?	-5.7%
O=C(CSc1nc2ccsc2c(=O)n1-c1ccc(Br)cc1)NCc1ccc(Cl)cc1	nt	nt	nt	nt	nt	3.7%
Cc1ccc(NC(=O)c2cc(S(=O)(=O)N(C)C3CCCCC3)ccc2F)cc1C	nt	nt	nt	nt	nt	0.4%
COc1cc(/C=C2\CCc3c2nc2ccccc2c3C(=O)O)cc(OC)c1OC	-10.8%	-12.5%	17.1	5.2	6.4%	-0.4%
CCCCOCCCNC(=O)COc1ccccc1	-0.7%	0.3%	-7.9	-2.2	8.9%	4.2%
C=C(C)CSc1nc2sc3c(c2c(=O)n1Cc1ccccc1)CC(C)(CC)OC3 (configuration not stated)	nt	nt	nt	nt	nt	-4.1%
O=C1C2C(C(=O)N1/N=C/c1ccco1)C1C=CC2C12CC2 (configuration not stated)	3.7%	-2.3%	16.6	4.4	4.3%	0.0%
Cc1ccc(OCc2ccc(-c3nc(C#N)c(NCc4ccccc4Cl)o3)o2)cc1	nt	nt	nt	nt	nt	3.0%
CCC(=O)N1CCc2cc(S(=O)(=O)CCC(=O)N3CCN(c4cccc(C)c4C)CC3)ccc21	nt	nt	nt	nt	nt	1.7%
Cc1ccc(-c2nc3ccccc3[nH]2)cc1NC(=O)COc1ccccc1[N+](=O)[O-]	nt	nt	nt	nt	nt	3.9%
O=C(Nc1c(-c2cccs2)nc2ccccn12)c1ccccc1F	-6.2%	0.7%	-3.7	-1.9	5.3%	-0.2%
COc1ccc(-c2nc3cnc(N4CCOCC4)nc3n(Cc3cccs3)c2=O)cc1	nt	2.6%	nt	nt	nt	nt
Cc1cc(-c2ccccc2)nc(N(C)N)c1S(C)(=O)=O	3.3%	-3.7%	-7.0	16.1	-18.6%	-5.3%
O=C(Nc1ccc(N2CCOCC2)cc1)C1CCCCN1S(=O)(=O)c1ccccc1 (configuration not stated)	-7.3%	-5.1%	-4.4	-1.7	0.3%	-1.3%
O=C(Nc1ccccc1F)c1ccncc1	-0.7%	0.9%	-10.7	-1.3	1.1%	-2.6%
O=C(N/N=C/c1ccc(OC(F)F)cc1)c1ccc(CSc2nc3ccccc3[nH]2)cc1	0.1%	-1.3%	15.2	11.1	0.4%	5.1%
O=C(CSCC(=O)N1CCCCC1)Nc1nc(-c2cccs2)cs1	-3.0%	-5.2%	107.6	19.6*	0.4%	-7.3%
CN(C)c1ccc(CNc2ccc3c(c2)ncn3C(C)(C)C)cc1	4.4%	8.9%	58.3*	27.9*	1.7%	-8.4%
Cc1cnc(NC(=O)CSc2ccccc2)s1	2.3%	-3.0%	40.6	30.0*	4.3%	5.2%
CCOc1ccc(CCNC(=O)c2ccc3ccccc3n2)cc1OCC	-17.0%	nt	52.7*	43.9*	-0.9%	4.9%
Brc1ccc(-c2csc(/N=C/N3CCCC3)n2)cc1	?	-1.0%	66.9*	68.0*	-2.9%	-3.1%
